HT1080-NT tox: kills 2HG-producing HT-1080-NT fibrosarcoma cells | HT-1080-NT fibrosarcoma viability, CellTiter-Glo ATP luminescence, 48 h | Potency, µM (doses to about 46.1 µM), usual class: cytotoxic | 1.6% of 360,000 active | AID 686970;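 also: NT is the 2HG producing partner of a matched IDH1 knockdown line; nearly all actives have a fitted effect of over 55% in size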
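Compounds were tested in concentration-response format on HT-1080-NT cells for 48 hours at 37 degrees C. Cell viability came from CellTiter-Glo luminescence; curves were classified by r2, response magnitude and activity.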
KB-3-1 cytotox: kills parental KB-3-1 adenocarcinoma cells; Potency, µM (top dose mostly 46.1 µM), usual class: cytotoxic; KB-3-1 viability, CellTiter-Glo ATP luminescence, 72 h; AID 1347075; 1.4% of 400,000 active; also: nearly all actives have a fitted effect of over 60% in size
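Cytotoxicity in the drug-sensitive parental line KB-3-1 was scored as loss of CellTiter-Glo luminescence following 72 h incubation with compound. Values come from curve fitting of normalized concentration-response data.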
HT1080 IDH1KD tx: toxicity to HT-1080 IDH1 knockdown cells (counter line) | 2% of 360,000 active | AID 686971 | HT-1080 IDH1 knockdown viability, ATP luminescence, 48 h | Potency, µM (highest dose often 46.1 µM), hits mostly cytotoxic
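% activity derives from luminescence (CellTiter-Glo), normalised to DMSO and no-cell wells. HT-1080-IDH1KD cells, 750/well, had 48 h compound exposure at 37 °C.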
KB-V1 cytotox: KB-V1 MDR subline cytotoxicity; KB-V1 MDR cells viability, CellTiter-Glo, 72 h; Potency, µM (series often up to 46.1 µM), most hits filed as cytotoxic; 3.4% of 400,000 active; AID 1347076; also: nearly all actives have a fitted effect of over 60% in size
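Cytotoxicity toward P-gp-expressing KB-V1 cells was determined as loss of CellTiter-Glo luminescence after 72 h at 37 degrees C. Compounds were tested in quantitative HTS format across a concentration range, with curves fitted to normalized data.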
DT40 TDP1 CPT: growth inhibition of DT40 Tdp1-/-;hTDP1 cells with camptothecin (screen for TDP1 inhibitors). chicken DT40 Tdp1-/-;hTDP1 cells + 20 nM CPT, ATP luminescence, 48 h. Potency, µM (doses to about 46.2 µM), most hits filed as inhibitors. 12% of 420,000 active; also: nearly all actives have a fitted effect of over 55% in size
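Chicken DT40 Tdp1-/- cells complemented with human TDP1, 400 cells/well, exposed to compounds plus 20 nM camptothecin for at least 48 h at 37 C; viability read as ATP content by CellTiter-Glo luminescence.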
TDP1 cell noCPT: qHTS for Inhibitors of human tyrosyl-DNA phosphodiesterase 1 (TDP1): qHTS in cells in absence of CPT; Potency, µM (top dose mostly 46.2 µM), usual class: inhibitors; AID 686978, 2013; DT40 Tdp1-/- hTDP1 cells, no CPT, ATP luminescence, 48 h; 15% of 420,000 active; also: nearly all actives have a fitted effect of over 55% in size
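DT40 Tdp1-/-;hTDP1 cells, no CPT (DMSO vehicle only), 400 cells/well; compounds pin-transferred; ≥48 hr, 37 °C; CellTiter-Glo 30 min RT dark, luminescence read.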
A number is an active result; – = inactive; ? = inconclusive; · = not tested or not shown; [ ] = remark or other dose. A selection: hits, their analogues and other compounds. The true share with any hit is near 19%. Calls follow the shape of the dose curve; as a rule, active = well fitted curve in the direction sought with a large enough effect; inconclusive = small, poorly fitted or top-dose-only effect, or another doubt; inactive = no such curve, though single readings can be large; an effect the other way counts as inactive or inconclusive.

SMILES	HT1080-NT tox	KB-3-1 cytotox	HT1080 IDH1KD tx	KB-V1 cytotox	DT40 TDP1 CPT	TDP1 cell noCPT
COc1cccc(OC)c1-c1nn(-c2ncc(C(F)(F)F)cc2Cl)c(=O)o1	?	–	–	–	?	?
O=C(NC1CCCC1)C(c1ccco1)N1CCC(O)(c2ccc(Cl)cc2)CC1 (stereo unspecified)	–	–	–	?	23µM	18µM
Cc1ccc(CNS(=O)(=O)c2c(C)nc3sc(C)cn3c2=O)cc1	·	–	·	–	?	–
Cc1ccc(-n2nnnc2SCC(=O)N2CCc3ccccc3C2)c(C)c1	–	–	–	7.3µM	–	–
Cc1ccc(C)c2[nH]c(=O)c(CN(CC3CCCO3)C(=O)NC3CCCCC3)cc12 (stereo unspecified)	?	–	–	14.6µM	23.1µM	?
O=C1N(Cc2ccccc2)c2ccc(Cl)cc2C12OCCO2	–	–	–	?	–	–
COc1cc(=O)n2c(c1C(=O)NCc1ccco1)CCN(Cc1c(F)cccc1F)CC2	·	·	·	·	–	–
Cc1cccc(OCC(=O)Nc2ccccc2C(=O)OCc2cc(=O)n3nc(C)sc3n2)c1	·	·	·	·	–	–
Cc1ccc(-n2nc3c(N4CCC(C(=O)NC5CCC(C)CC5)CC4)nnc(C)c3c2C)cc1 (stereo unspecified)	·	–	·	–	15µM	21µM
CCc1nnc(N/N=C/c2ccc(O)c(OC)c2)n1N	–	–	–	–	?	–
CCN1CCN(c2c(S(=O)(=O)c3ccc(Cl)cc3)cnc3ccccc23)CC1	·	–	·	–	13µM	?
Cc1cccc(NC(=O)C(Cc2ccccc2)N2Cc3ccccc3C2=O)c1C (stereo unspecified)	·	·	·	·	?	–
Cc1cccc(N(CC(=O)Nc2ccccc2F)S(C)(=O)=O)c1	–	–	–	23.1µM	–	–
Cc1cc(C)c(S(=O)(=O)NCCS(=O)(=O)N2CCN(c3ccccc3)CC2)c(C)c1	·	·	·	·	23µM	18µM
CC(=O)Nc1ccc(NC(=O)C2CC(=O)N(c3cccc(Cl)c3)C2)cc1 (stereo unspecified)	–	–	–	–	?	?
NCC1O[C@H](O[C@@H]2C(O)[C@H](O[C@H]3OC(CO)C(O)C(N)C3O)[C@@H](N)C[C@H]2N)[C@@H](N)CC1O (stereo partly specified)	·	·	·	·	–	–
CCOc1cc(C(=O)NCc2nc(-c3cccc(C)c3)no2)cc(OCC)c1OCC	·	·	·	·	–	–
COc1cccc(Nc2nc(C(N)Cc3ccc(Cl)cc3)cs2)n1 (stereo unspecified)	23.1µM	–	16.4µM	–	6.51µM	6.51µM
COc1ccc(C(=O)NC(CCSC)C(=O)NCc2nnc3ccccn23)cc1 (stereo unspecified)	–	–	–	–	?	–
O=C(CNC(=S)N(CCCN1CCOCC1)Cc1cccs1)NC1CCCCCCC1	–	–	–	–	?	16µM
O=C(NCCCn1ccnc1)c1ccccc1NS(=O)(=O)c1ccc(F)c(F)c1	–	–	?	–	16µM	?
Fc1ccc(NC(=S)NC2CCCCC2)c(F)c1F	?	–	–	?	21µM	21µM
COc1ccc(C(=O)Nc2ccc3ccccc3c2)cc1	–	–	–	–	–	–
Cc1ccc(OCC(=O)Nc2ccc(N3CCN(C(=O)c4ccco4)CC3)cc2)cc1C	?	–	–	?	?	?
CN(NC(=O)Nc1ccc(Cl)cc1)c1ncc(C(F)(F)F)cc1Cl	?	?	?	16.4µM	?	?
SMILES	HT1080-NT tox	KB-3-1 cytotox	HT1080 IDH1KD tx	KB-V1 cytotox	DT40 TDP1 CPT	TDP1 cell noCPT
O=C1C(Cl)=C(N2CCCCC2)C(=O)C(Cl)=C1c1cnc(N2CCCCC2)s1	?	18µM	16µM	–	0.92µM	0.92µM
Cc1cc(C)cc(C(=O)N(c2ccccn2)C(C)c2ccco2)c1 (stereo unspecified)	–	–	–	13µM	?	15µM
COc1ccc(OC)c2cc3ccccc3cc12	–	–	?	–	0.73µM	0.92µM
CCCCn1c(=O)[nH]c(=O)c2c1nc(COC(=O)c1c(C)noc1C)n2CCC	–	–	–	4.11µM	–	–
COc1ccc(C(C(=O)NC(C)(C)C)N(C(=O)CCC(=O)Nc2ccccn2)C2CCCCC2)cc1 (stereo unspecified)	–	–	–	–	?	–
COc1cc2nc(CCc3nc4cc(OC)c(OC)cc4[nH]3)[nH]c2cc1OC	·	–	·	–	5.62µM	2µM
CC(C)(C)n1nc2c(c1NC(=O)Cc1ccccc1)CS(=O)(=O)C2	–	–	–	–	–	–
COCCCNC(=O)CCc1c(C)nc2cc(-c3ccc(Cl)cc3)nn2c1C	·	–	·	–	18µM	?
COc1cc(OC)c(OC)cc1CN1CCc2nc(N3CCN(c4ncccn4)CC3)ncc2C1	·	–	·	–	16µM	23µM
O=C(NNc1nc2c(F)cccc2s1)c1ccc(F)cc1	–	?	?	–	?	?
CCOc1nc(-c2ccccc2)ccc1-c1noc(-c2cccnc2)n1	–	–	–	–	–	3.66µM
N#Cc1cnn(-c2ccccc2)c1NC(=O)c1ccccc1F	–	–	–	–	–	–
COc1ccc(CCNC(=O)CCCc2ccccc2)cc1OC	–	–	–	–	–	–
Clc1ccc2nc(-c3cccc(Br)c3)c(Cc3ccccc3)n2c1	–	–	–	–	–	?
COc1cccc(/C=N/Nc2ncnc3c2ncn3Cc2ccccc2)c1O	–	?	?	0.52µM	3.7µM	4.6µM
COc1ccc(NC(=O)Cn2c(=O)n(Cc3ccco3)c(=O)c3sc4ccccc4c32)cc1Cl	·	–	·	–	–	–
COc1ccc(Nc2cc(C)c3cc(NC(=O)Cc4ccc(Cl)cc4)ccc3n2)cc1	·	–	·	–	?	?
COc1ccc(CNCCC(c2ccc(F)cc2)c2ccc(OC(C)C)cc2)cc1OC (stereo unspecified)	23µM	?	?	?	16µM	15µM
O=C(C[n+]1cccc2cccc(O)c21)c1ccccc1	·	–	·	–	?	–
COc1cc(F)ccc1-c1csc(C(NC(C)=O)c2cccc(F)c2)n1 (stereo unspecified)	–	–	–	–	?	?
CCCCn1c(N)c(N(CC(C)C)C(=O)Cc2ccc3c(c2)OCCO3)c(=O)[nH]c1=O	–	–	–	–	–	–
O=C(Nc1cccc(Cl)c1)NC1CC2CCC(C1)N2Cc1cccs1 (stereo unspecified)	–	–	–	–	21µM	26µM
CCC(C)(C(=O)NC1CCCCC1)N(Cc1ccco1)C(=O)c1ccc2c(c1)OCO2 (stereo unspecified)	–	–	–	12µM	12µM	8.2µM
